# High-throughput results as filed in PubChem.
# FBPA Giardia inh = blocks Giardia fructose-bisphosphate aldolase activity; A8B2U2; purified Giardia FBPA; Potency, µM (doses to about 59.6 µM), inactives show at the highest dose activity, negative = inhibition, most hits filed as inhibitors; actives 0.71% (n = 290,000); also: potency is read from the fitted curve at half-maximal effect; % is scaled to controls: 0 for no effect and ±100 for the full control effect; nearly all actives have a fitted effect of over 55% in size
#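 40 nM FBPA preincubated 10 min at RT with compound (up to 57.5 uM final), then substrate plus GAPDH/TPI/NAD/arsenate coupling and diaphorase/resazurin added. Fluorescence read after 20 min at RT, 525/598 nm.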
# LmPK inh = LmPK (Leishmania mexicana) enzyme inhibition; actives 0.37% (n = 290,000); AID 1721; Potency, µM (top dose mostly 57.5 µM), inactives show top-dose activity change, negative = inhibition, most hits filed as inhibitors; purified LmPK, Kinase-Glo ATP luminescence, 1 h; Q27686; also: potency is read from the fitted curve at half-maximal effect; % is scaled to controls: 0 for no effect and ±100 for the full control effect
# Target sequence (Q27686 whole entry, looked up): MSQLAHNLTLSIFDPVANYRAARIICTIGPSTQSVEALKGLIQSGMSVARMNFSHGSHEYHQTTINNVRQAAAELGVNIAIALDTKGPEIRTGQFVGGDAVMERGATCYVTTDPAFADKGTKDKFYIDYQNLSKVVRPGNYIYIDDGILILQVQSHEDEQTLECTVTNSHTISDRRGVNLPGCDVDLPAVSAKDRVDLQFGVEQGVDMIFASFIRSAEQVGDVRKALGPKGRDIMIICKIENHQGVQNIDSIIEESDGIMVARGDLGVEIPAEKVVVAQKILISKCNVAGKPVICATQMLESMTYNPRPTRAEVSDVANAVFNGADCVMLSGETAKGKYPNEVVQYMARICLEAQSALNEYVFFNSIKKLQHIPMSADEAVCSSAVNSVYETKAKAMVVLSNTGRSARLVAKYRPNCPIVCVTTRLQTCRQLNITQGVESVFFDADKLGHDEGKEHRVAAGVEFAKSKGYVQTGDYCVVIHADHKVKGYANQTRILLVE
#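 Screened at intermediate enzyme activity to detect both inhibitors and activators: LmPK at 0.1 nM, with a 0.5 nM enzyme column as activation reference. PEP 0.5 mM, ADP 0.1 mM; ATP detected by luminescence after 1 h.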
# Shiga toxin inh = Shiga toxin inhibition | Vero cells, Shiga toxin protein synthesis inhibition reporter | inhibition, % at 38.7 µM | actives 9.2% (n = 290,000) | AID 2315; in the data active = inhibition mostly above about 28%, no sharp cut-off; inactive = mostly below about 43%; also: 0% is about no effect
# Cycloheximide cs = affects cycloheximide protein synthesis inhibition readout, counter-screen; AID 2314; max response, %; cell reporter, cycloheximide protein synthesis inhibition counterscreen; actives 12% (n = 300,000); in the data active = max response mostly above about 13%, no sharp cut-off; inactive = mostly below about 14%; also: read at 38.3 µM for the half of the compounds with a filed dose; 0% is about no effect
# NS1 inh = blocks influenza NS1 protein function. Potency, µM (titrated, usually from 46.1 µM), for the others: at the highest dose activity, positive = more growth. actives 0.4% (n = 270,000); calls by dose curve; also: potency is read from the fitted curve at half-maximal effect; actives are rising curves; nearly all actives have a fitted effect of over 50% in size
#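 Growth recovery, yeast-based: influenza A NS1 expressed in S. cerevisiae causes slow growth, and suppressors are detected by OD600. The parent strain without NS1 is used as positive control.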
# * marks the source's active call; other numbers are inactive results; u = inconclusive; x = no result shown; + = active, no number; [ ] = remark or other dose. Hits are enriched below; roughly 14% of the tested compounds scored in any of these assays. Unless noted, calls follow the shape of the dose curve; as a rule, active = well fitted curve in the direction sought with a large enough effect; inconclusive = small, poorly fitted or top-dose-only effect, or another doubt; inactive = no such curve, though single readings can be large; an effect the other way counts as inactive or inconclusive.
SMILES,FBPA Giardia inh,LmPK inh,Shiga toxin inh,Cycloheximide cs,NS1 inh
CC(/C=N/NC(=O)c1c(Br)cnn1C)=C\c1ccccc1,2%,-6%,47*,25*,-21%
CC(=O)Nc1ccc2nc(-c3ccc(Br)o3)[nH]c2c1,-28%,-9%,58*,55*,-8%
Fc1ccccc1NC(=S)N1CCC(c2ccccc2)C1 (stereo unspecified),2%,-3%,164*,62*,x
O=C(Cc1ccccc1)NNC(=O)Nc1cccc(Cl)c1,5%,0%,-33,-3,7%
CCCNC(=O)c1cc(-c2ccc3c(c2)OCO3)on1,2%,-2%,86*,31*,-2%
O=C(O)c1ccc2c3c(cccc13)C(=O)N(c1ccccc1)C2=O,-12%,6%,-19,-3,1%
Nc1cccc2cc(S(=O)(=O)Nc3ccc(C(=O)O)cc3)ccc12,x,x,x,x,9%
O=c1[nH]c(CSc2ccccn2)nc2c1cnn2-c1ccccc1,0%,2%,31*,15,-14%
Cc1ccc(-c2noc(CN(C)C(=O)Nc3ccc(F)cc3)n2)cc1,-1%,-1%,-7,-2,-2%
Cn1c(=NCC(O)COc2ccccc2)sc2ccccc21 (stereo unspecified),0%,-4%,23,18,-10%
O=C(COc1ccc(Br)cc1)N1CCc2ccccc21,-4%,0%,111*,27*,-4%
Cc1cccc(C2Nc3ccccc3C(=O)N2CCc2ccccc2)n1 (stereo unspecified),5%,-4%,27,22,-45%
COc1ccccc1N1CCN(CC(=O)c2ccc3ccn(C(C)=O)c3c2)CC1,-13%,15%,-3,-2,2%
Cc1nn(Cc2ccccc2)c(C)c1NC(=O)CCCn1nc([N+](=O)[O-])c(Cl)c1C,-3%,-4%,-18,-6,-15%
CCOC(=O)c1cc(-c2ccc(OC)cc2)n[nH]1,-1%,-2%,101*,69*,-3%
CC(=O)Cc1nsc(Nc2ccc(Cl)cc2)n1,1%,4%,86*,61*,4%
NNC(=O)c1sc(-c2ccc(Cl)cc2)cc1N,0%,5%,66*,45*,x
CC(C)NC(=O)[C@H](CSCc1ccccc1)N1Cc2ccccc2C1=O,6%,2%,-10,-1,1%
O=C(C1CCN(S(=O)(=O)c2cccs2)CC1)N1CCCC(C(F)(F)F)C1 (stereo unspecified),x,-4%,33,17*,8%
C=CC[C@@H]1C=C[C@H](ON=C(C)C)[C@H](CO)O1,0%[12.9 µM],x,x,x,x
CC(C)=CCC/C(C)=C/CC/C(C)=C/CC/C(C)=C/C(=O)O,u,x,12,1,x
O=C(Oc1ccccc1)c1cc2ccccc2oc1=O,1%,3%,16,15,x
COc1cccc(NC(=O)CSc2nc3c(sc4ccccc43)c(=O)n2CCCN2CCCC2)c1,-14%,2%,39*,16*,25%
Cc1nn(C)c(C(=O)N/N=C/c2ccccc2)c1[N+](=O)[O-],-12%,-4%,-6,-2,-9%
CC(=O)n1c2ccccc2c2nc(NC(C)C)sc21,-26%,-2%,22,16*,-171%
SMILES,FBPA Giardia inh,LmPK inh,Shiga toxin inh,Cycloheximide cs,NS1 inh
CC(C)(C)c1ccc(C(=O)c2c[nH]c(C(=O)NCCCn3ccnc3)c2)cc1,5%,5%,2,0,10%
Cc1csc(NC(=O)C2CCCCN2S(=O)(=O)c2ccccc2)n1 (stereo unspecified),-16%,-1%,26,13*,1%
Cc1nc(-c2nc(-c3c(C(=O)NNC(=O)c4ccc(Cl)cc4)noc3C)cs2)cs1,u,1%,17,0,-31%
COc1ccc(CCNC(=O)/C=C/c2ccc3ccccc3n2)cc1OC,13%,-3%,45,14*,-14%
NC(=[SH+])N=N/C=C1/C=CC=CN1.O=S(=O)(O)O.[Fe],x,x,x,x,5%
CCCCC(NC(=O)CCc1c(C)c2cc3c4c(oc3c(C)c2oc1=O)CCCC4)C(=O)O (stereo unspecified),-2%,-1%,-1,4,15%
O=C(COc1ccccc1Br)NCc1ccccn1,2%,0%,64*,29*,-7%
CCN1CCOC(CC(=O)Nc2ccc([N+](=O)[O-])cc2)C1=O (stereo unspecified),-1%,-3%,-4,1,-73%
Cc1ccc(NC(=O)c2ccc(OC(=O)c3ccco3)cc2)cc1,0%,-9%,73*,36*,-10%
CCC(=O)N1CCc2cc(S(=O)(=O)CCC(=O)NCc3ccccc3OC)ccc21,x,-1%,11,-3,-7%
